Tau ThT inhib – tau fibrillization inhibition (ThT binding). Potency, µM (series often up to 57.4 µM), actives largely listed as inhibitors. 270,000 compounds, 2.1% hits. recombinant tau K18 P301L, heparin-induced fibrillization, ThT fluorescence. P10636; also: nearly all actives have a fitted effect of over 55% in size
Target sequence (P10636 561-689 P618L limits assumed): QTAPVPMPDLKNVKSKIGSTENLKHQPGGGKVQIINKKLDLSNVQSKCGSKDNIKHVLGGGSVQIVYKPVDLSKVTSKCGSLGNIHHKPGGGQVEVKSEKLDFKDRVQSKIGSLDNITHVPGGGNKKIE
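Tau K18 P301L fragment (15 uM unlabeled plus 0.24 uM Alexa 594-labeled) in 100 mM sodium acetate pH 7 with compound, fibrillization induced by 20 uM heparin for 6 hr at 37 C. Thioflavin T (30 uM) added, fluorescence read after 1 hr (ex 450, em 510 nm).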
NPSR antag – antagonists of human neuropeptide S receptor cAMP signaling. AID 1461. Potency, µM (doses to about 38.3 µM), hits mostly inhibitors. Q6W5P4. CHO-NPSR cells, cAMP TR-FRET, antagonist mode. 220,000 compounds, 1% hits; also: nearly all actives have a fitted effect of over 50% in size
Target sequence (Q6W5P4 whole entry, looked up): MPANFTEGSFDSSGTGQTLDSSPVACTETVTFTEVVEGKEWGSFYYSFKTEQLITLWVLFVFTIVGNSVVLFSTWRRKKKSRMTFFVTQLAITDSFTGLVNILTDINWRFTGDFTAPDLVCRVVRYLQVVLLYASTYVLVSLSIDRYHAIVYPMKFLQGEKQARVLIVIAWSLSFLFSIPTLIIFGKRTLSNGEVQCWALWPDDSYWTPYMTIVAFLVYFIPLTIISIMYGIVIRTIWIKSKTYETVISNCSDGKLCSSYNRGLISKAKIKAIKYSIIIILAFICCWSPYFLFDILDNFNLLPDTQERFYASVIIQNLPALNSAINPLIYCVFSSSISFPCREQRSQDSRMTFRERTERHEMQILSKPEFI
Tau FP inhib – tau fibrillization inhibition (FP); K18 P301L tau heparin fibrillization, Alexa594 FP, 6 h; P10636; AID 1468; Potency, µM (series often up to 57.7 µM), usual class: inhibitors; 280,000 compounds, 0.39% hits; also: nearly all actives have a fitted effect of over 55% in size
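Heparin (20 uM) drove fibril formation of recombinant tau K18 P301L, 15 uM unlabeled with 0.24 uM Alexa 594 label, for 6 hr at 37 C in 100 mM sodium acetate pH 7. Fluorescence polarization (555/632 nm) read 1 hr after 30 uM ThT.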
HPGD inh – HPGD (human) dehydrogenase inhibition. P15428. purified HPGD, NADH fluorescence kinetic, PGE2 substrate. 150,000 compounds, 4.3% hits. Potency, µM, actives largely listed as inhibitors. AID 894; active = well fitted inhibition curve with a large enough effect, not every such curve was filed as active; inconclusive = small, poorly fitted or top-dose-only effect, or another doubt; inactive = no such curve, though single readings can be large or run the other way
Target sequence (P15428 whole entry, looked up): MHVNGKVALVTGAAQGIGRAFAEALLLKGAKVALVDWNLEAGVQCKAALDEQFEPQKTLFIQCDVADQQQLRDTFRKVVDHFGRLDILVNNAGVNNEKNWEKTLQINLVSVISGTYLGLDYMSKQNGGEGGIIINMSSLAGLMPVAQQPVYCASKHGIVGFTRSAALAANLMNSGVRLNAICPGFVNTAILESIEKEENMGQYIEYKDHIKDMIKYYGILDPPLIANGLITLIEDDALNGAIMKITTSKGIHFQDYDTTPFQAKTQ
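20 nM HPGD preincubated 15 min at room temperature with compound in 50 mM Tris-HCl pH 8, 0.01% Tween 20. Started with 1 mM NAD+ and 30 uM prostaglandin E2; NADH fluorescence (360/450 nm) read 5 times over 30-s intervals, last minus first.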
ALDH1A1 block – inhibitors of human aldehyde dehydrogenase 1A1 | Potency, µM (doses to about 75.3 µM), actives largely listed as inhibitors | 220,000 compounds, 7.3% hits | P00352 | Purified ALDH1A1, NADH fluorescence, propionaldehyde substrate | AID 1030; active = well fitted inhibition curve with a large enough effect, not every such curve was filed as active; inconclusive = small, poorly fitted or top-dose-only effect, or another doubt; inactive = no such curve, though single readings can be large or run the other way
Tau fluor cs – counter-screen for tau fibril formation inhibitors; Potency, µM (titrated, usually from 57.7 µM); tau K18 P301L (four-repeat tau fragment) Alexa594 fluorescence, heparin fibrillization; 280,000 compounds, 0.93% hits; also: nearly all actives have a fitted effect of over 55% in size
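Human K18 P301L tau (15 uM unlabeled plus 0.24 uM Alexa 594-labeled, final) in 100 mM sodium acetate pH 7 was mixed with compound and 20 uM heparin and incubated 6 hr at 37 C.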
Large screens that a line does not name were inactive; ! = a repeat was not active; [ ] = another dose, or the depositor's remark. Only some compounds are listed: those with a hit (about 9.5% of all), similar ones and a draw of the others. Unless noted, calls follow the shape of the dose curve; as a rule, active = well fitted curve in the direction sought with a large enough effect; inconclusive = small, poorly fitted or top-dose-only effect, or another doubt; inactive = no such curve, though single readings can be large; an effect the other way counts as inactive or inconclusive.

O=C(O)c1ccc(S(=O)(=O)c2ccc3c(c2)C(=O)N(Cc2ccco2)C3=O)cc1	ALDH1A1 block inconclusive
CC(C)(C)Cc1nnc(NC(=O)CN2C(=O)c3ccccc3C2=O)s1	ALDH1A1 block 22µM (no result: HPGD inh)
C/C(CCN1CCCCc2nc(C)c(C)cc21)=N\O[C@@H](C)c1cc(-c2c(C)cc(C)cc2C)no1	none (no result: NPSR antag, HPGD inh)
CCC(C)[C@@H](N)C(=O)N/N=C/c1ccc2ncccc2c1 (stereo partly drawn)	ALDH1A1 block inconclusive
O=[N+]([O-])c1ccccc1-c1ccc(/C=N/n2cnnc2)o1	Tau ThT inhib inconclusive, HPGD inh 16µM
COc1ccc2cc(CN(CCc3ccccc3)Cc3nnnn3Cc3ccco3)c(=O)[nH]c2c1	Tau ThT inhib inconclusive, NPSR antag inconclusive, ALDH1A1 block 0.079µM
CCOC(=O)N/N=C1/C[C@@H](O)[C@@H](O)[C@@H]2[C@@H]3C(=O)N(C(C)(C)C)C(=O)[C@H]3CC[C@H]12	none (no result: NPSR antag, HPGD inh)
O=c1c2c3nc4ccccc4nc3n(Cc3ccccc3)c2ncn1Cc1ccco1	Tau ThT inhib inconclusive, NPSR antag 10µM, Tau FP inhib inconclusive, HPGD inh inconclusive, ALDH1A1 block inconclusive
CCN1C(=O)C2(c3ccccc31)c1c(oc3ccc(C)cc3c1=O)C(=O)N2CCCOC(C)C (stereo not drawn)	none (no result: NPSR antag, HPGD inh, ALDH1A1 block)
CCN(CC)c1nc(-c2ccccc2)ncc1S(=O)(=O)c1ccc(C)cc1	NPSR antag inconclusive, ALDH1A1 block inconclusive (no result: HPGD inh)
O=C1/C(=C/c2ccc(O)c([N+](=O)[O-])c2)SC(=S)N1Cc1ccccc1	Tau ThT inhib 7.1µM, ALDH1A1 block 4µM, Tau fluor cs inconclusive (no result: HPGD inh)
CN(C)C(=S)c1ccccc1	Tau ThT inhib inconclusive, ALDH1A1 block 7.1µM (no result: HPGD inh)
Cc1nn(Cc2ccccc2)c(Cl)c1C(=O)NCCc1ccccc1	none
Cc1nn(Cc2ccccc2)c(Cl)c1C(=O)OC(C)C#N (stereo not drawn)	ALDH1A1 block 22µM (no result: HPGD inh)
COc1ccc(CN2C(=O)c3ccccc3C(/C=N\OCc3ccc(C)cc3)C2=O)cc1 (stereo not drawn)	none
Cn1c(SCn2nnc3ccccc3c2=O)nc2ccccc2c1=O	ALDH1A1 block inconclusive (no result: HPGD inh)
O=C(c1cc(-c2cccs2)on1)N1CCc2ccccc2C1	HPGD inh 13µM
CCOC(=O)c1c(NC(=O)CCCC(=O)O)sc2c1CCC2	none (no result: HPGD inh)
Cc1nn(C(=O)c2ccccc2)c(C)c1Sc1ccc(Cl)cc1	none (no result: NPSR antag, HPGD inh, ALDH1A1 block)
COc1ccc(C2Nc3cccc4cccc(c34)N2)cc1	Tau ThT inhib 16µM, ALDH1A1 block inconclusive, Tau fluor cs inconclusive (no result: HPGD inh)
CCOC(=O)C1CCCCN1Cc1cc(OC)ccc1OC (stereo not drawn)	ALDH1A1 block 15.8µM
CC(C)Cc1nc(SCc2cccnc2)c2c(=O)n(C)c(=O)n(C)c2n1	ALDH1A1 block 7.1µM (no result: HPGD inh)
O=C(Cn1cnc2ccccc2c1=O)Nc1ccc(-c2nnc3n2CCCCC3)cc1	HPGD inh 12.6µM, ALDH1A1 block 14.1µM
COc1ccc(-c2nc(SCC(=O)Nc3ccc4c(c3)OCCO4)c(-c3ccc(F)cc3)[nH]2)cc1OC	Tau fluor cs 6.31µM[quencher] (no result: NPSR antag, HPGD inh, ALDH1A1 block)
O=c1[nH]c(S)c(/C=C2\C=Nc3ccccc32)s1	Tau ThT inhib 1.4µM, Tau FP inhib inconclusive, ALDH1A1 block 25µM, Tau fluor cs inconclusive (no result: HPGD inh)
O=C(CSc1nc(-c2ccc(F)cc2)[nH]c1-c1ccccc1)Nc1ccccc1	Tau FP inhib inconclusive, Tau fluor cs inconclusive (no result: NPSR antag, HPGD inh, ALDH1A1 block)
O=C(OCn1ncc(Br)c(Br)c1=O)c1c(F)cccc1F	Tau ThT inhib 7.1µM, NPSR antag 2.5µM, Tau FP inhib inconclusive, HPGD inh 28µM, ALDH1A1 block 0.5µM
CCOC(=O)c1c(NC(=O)c2ccncc2)sc(C)c1C	Tau ThT inhib inconclusive, ALDH1A1 block 13µM (no result: HPGD inh)
CCN(CC)S(=O)(=O)c1ccc(/C=C/C(=O)Nc2ccc(Br)cc2F)cc1	Tau FP inhib inconclusive, ALDH1A1 block inconclusive, Tau fluor cs inconclusive
COC(=O)c1sc(C(C)(C)C)cc1CSc1ccccc1	none (no result: HPGD inh, ALDH1A1 block)
CC(C)(CNC(=O)c1ccc([N+](=O)[O-])c(Cl)c1)CNC(=O)c1ccc([N+](=O)[O-])c(Cl)c1	Tau ThT inhib inconclusive, NPSR antag inconclusive, Tau fluor cs 13µM[quencher]
CC(=O)O[C@]1(C(C)=O)CC[C@H]2C3C=C(Cl)C4=CC(=O)[C@@H]5C[C@H]5[C@]4(C)C3CC[C@@]21C (stereo partly drawn)	NPSR antag 13µM
Cc1ccc(C=Nc2cccnc2N)cc1	ALDH1A1 block inconclusive
CC(C)CCn1c(=O)c2sccc2n2c(CCCC(=O)NC(C)C)nnc12	none (no result: NPSR antag, HPGD inh, ALDH1A1 block)
COC(CSc1ncnc2c1oc1nc3c(cc12)COC(C)(C)C3)OC	ALDH1A1 block 3.2µM (no result: HPGD inh)
CCCC(=O)NC(NC(=S)Nc1ccc(N=Nc2ccccc2)cc1)C(Cl)(Cl)Cl (stereo not drawn)	Tau ThT inhib 14µM, Tau FP inhib inconclusive, ALDH1A1 block inconclusive, Tau fluor cs inconclusive
Oc1ccc(C(=S)N2CCN(c3cccc(Cl)c3)CC2)cc1	Tau ThT inhib inconclusive, Tau FP inhib inconclusive, ALDH1A1 block 7.94µM, Tau fluor cs inconclusive (no result: HPGD inh)
CN(C)CCCO[C@H]1C([C@H](O)CO)O[C@@H]2OC(C)(C)O[C@@H]21 (stereo partly drawn)	none
Cc1cccc(NN=C2c3ccccc3-c3ccccc32)c1	Tau ThT inhib inconclusive, ALDH1A1 block inconclusive, Tau fluor cs inconclusive
CCN(CC)C(=O)CSC1=C(C#N)C(c2ccco2)C(C(=O)OCCOC)=C(C)N1 (stereo not drawn)	HPGD inh inconclusive, ALDH1A1 block inconclusive
CCOC(=O)c1c(NC(=O)CC2SC(N)=NC2=O)sc(C)c1C (stereo not drawn)	none (no result: HPGD inh)
Fc1ccc(CNC(=S)Nc2cccc(Cl)c2)cc1	ALDH1A1 block inconclusive, Tau fluor cs inconclusive
Cc1nc(S/C(=C/c2ccc(-c3ccc(Cl)cc3)o2)C(=O)O)n[nH]1	Tau ThT inhib 2µM, HPGD inh inconclusive, Tau fluor cs inconclusive
COc1ccc(-c2[nH]ncc2N=Nc2ccccc2)cc1	Tau ThT inhib 16µM, Tau FP inhib inconclusive, Tau fluor cs inconclusive (no result: HPGD inh)
CCN(CC)S(=O)(=O)c1cc(C(=O)NCCN2CCOCC2)ccc1Cl	none (no result: HPGD inh)
COc1ccc(-c2nc(SCC(=O)Nc3ccc4c(c3)OCO4)c(-c3ccc(F)cc3)[nH]2)cc1OC	Tau fluor cs inconclusive (no result: NPSR antag, HPGD inh, ALDH1A1 block)
Cc1nc2c(C)cccc2cc1C(=O)N/N=C/c1ccc(N(C)C)cc1	Tau ThT inhib 10µM, ALDH1A1 block 11µM, Tau fluor cs inconclusive
COc1ccc(N=Nc2ccc(O)c3ncccc23)cc1	Tau ThT inhib 1.41µM, Tau FP inhib inconclusive (no result: HPGD inh, ALDH1A1 block)

Screening results (PubChem)
